In all, about 16,000 compounds went through this assay and about 2,600 (16%) were called active. About 20% were inconclusive and are not listed. Only a sample is shown. A number with no mark means an inactive call. Calls come from the whole dose curve; as a rule, active = well fitted curve in the direction sought with a large enough effect; inconclusive = small, poorly fitted or top-dose-only effect, or effect the other way; inactive = no such curve, though single readings can be large or run the other way.
The molecules below were run against Cytochrome P450 2D6 (Homo sapiens) (UniProt P10635) (assay: Cytochrome panel assay with activity outcomes). Conditions: recombinant CYP, pro-luciferin dealkylation, luminescence, p450-cyp2d6; series mostly up to 57.1 µM; activity, negative = inhibition: at the top concentration.
Sequence of Cytochrome P450 2D6 (Homo sapiens) (P10635 whole entry, looked up): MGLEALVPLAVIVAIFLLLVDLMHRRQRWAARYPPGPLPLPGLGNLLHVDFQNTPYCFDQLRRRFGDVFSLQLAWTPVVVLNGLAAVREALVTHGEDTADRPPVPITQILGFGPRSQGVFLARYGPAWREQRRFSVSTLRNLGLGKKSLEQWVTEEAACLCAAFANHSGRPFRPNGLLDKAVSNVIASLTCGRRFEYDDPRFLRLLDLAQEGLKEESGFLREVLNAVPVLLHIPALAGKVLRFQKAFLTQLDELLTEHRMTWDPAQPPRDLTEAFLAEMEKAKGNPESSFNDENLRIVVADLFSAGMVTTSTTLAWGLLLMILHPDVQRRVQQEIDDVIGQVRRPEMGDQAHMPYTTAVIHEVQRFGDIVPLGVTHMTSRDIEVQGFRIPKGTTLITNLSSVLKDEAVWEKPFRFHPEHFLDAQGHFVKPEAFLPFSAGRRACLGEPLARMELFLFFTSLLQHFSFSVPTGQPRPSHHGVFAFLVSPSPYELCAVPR
% is set by controls: 0 for no effect and ±100 for the full control effect.

**Q.** How did the “activity, negative = inhibition” value turn out when `Nc1ccc(C(=O)NCC(=O)O)cc1` was run?
**A.** The value was 2.31% [at 25.6 µM].

**Q.** How did the AC50 turn out when `O=C(NC1CCCC1)C(c1ccsc1)N(Cc1ccccc1)C(=O)Cc1cccs1` (stereo unspecified) was run?
**A.** The AC50 was 12.6 µM (active).

**Q.** With `CN(C)c1ccnc(Oc2ccc(Cl)cc2)c1C#N` as the molecule, how does the AC50 read?
**A.** The AC50 was 5.01 µM (active).

**Q.** With `CCOC(=O)CC(Nc1nc(N2CCOCC2)nc(N2CCOCC2)n1)c1ccccc1Cl` (stereo unspecified) as the molecule, how does the “activity, negative = inhibition” value read?
**A.** The value was -28.5%.

**Q.** With `COc1cccc(-c2cc(C(F)(F)F)nc(N3CCN(c4ccccc4)CC3)n2)c1` as the molecule, how does the “activity, negative = inhibition” value read?
**A.** Its value is -13.2%.

**Q.** `COc1ccc(/C(O)=C2\C(=O)C(=O)N(c3cc(C)on3)C2c2ccc(OC)c(OC)c2)cc1OC` (stereo unspecified) was tested. Which “activity, negative = inhibition” value did it give?
**A.** The value was 12.4%.

**Q.** `CC(C)[C@@H](OCc1ccccc1)[C@H](C)/C=N\OC[C@@H](O)[C@@H]1O[C@@H]2OC(C)(C)O[C@@H]2[C@H]1O` was tested. Which activity, negative = inhibition did it give?
**A.** Its activity, negative = inhibition is 15.3% [at 11.4 µM].

**Q.** How did the “activity, negative = inhibition” value turn out when `Cc1ccccc1N1CCN(C(=O)c2ccccc2NC(=O)/C=C\C(=O)O)CC1` was run?
**A.** The value was 2.71%.

**Q.** For `CN(C)CC(C)(C)CN1c2ccccc2Sc2ccccc21`, which AC50 is on record?
**A.** Its AC50 is 0.2 µM (active).

**Q.** `COc1ncc2nc(-c3ccc(F)cc3)c(=O)n(C)c2n1` was tested. Which “activity, negative = inhibition” value did it give?
**A.** Its value is -2.72%.

**Q.** Which “activity, negative = inhibition” value does the source give for `O=C(O)C[C@H](Cc1ccccc1Cl)C(=O)O` here?
**A.** Its value is -0.233% [at 11.4 µM].

**Q.** Which “activity, negative = inhibition” value does the source give for `N#Cc1ccc(Oc2nc(C(N)=O)cc(-c3ccccc3)n2)cc1` here?
**A.** The value was -4.01%.

**Q.** `COc1ccc(/C=N/NC(=O)c2ccn[nH]2)cc1COc1ccc(F)cc1` was tested. Which “activity, negative = inhibition” value did it give?
**A.** The value was -5.88%.

**Q.** With `c1ccc(CSCCc2ccncc2)cc1` as the molecule, how does the AC50 read?
**A.** The AC50 was 1.26 µM (active).

**Q.** Which activity, negative = inhibition does the source give for `C=CC[C@@H](C(=O)O)c1ccccc1` here?
**A.** Its activity, negative = inhibition is 1.94% [at 11.4 µM].

**Q.** With `CC(=NCCN1CCN(C(=S)Nc2ccccc2)CC1)C1=C(O)CC(C)(C)CC1=O` as the molecule, how does the “activity, negative = inhibition” value read?
**A.** Its value is 7.76%.

**Q.** `Fc1ccc(-c2csc(N3CCC(c4ccccc4)C3)n2)cc1` (stereo unspecified) was tested. Which “activity, negative = inhibition” value did it give?
**A.** Its value is -23.2%.

**Q.** How did the “activity, negative = inhibition” value turn out when `COc1cc(/C=C\c2ccc(OC)cc2OC)cc(OC)c1` was run?
**A.** Its value is 4.63%.

**Q.** How did the “activity, negative = inhibition” value turn out when `CCOC(=O)/C(C(N)=NCCCO)=C(/O)c1ccccc1` was run?
**A.** The value was 2.86%.

**Q.** Which activity, negative = inhibition does the source give for `CC(C)=NO[C@@H](C)c1cn([C@@H]2COC[C@@H]2O)nn1` here?
**A.** The activity, negative = inhibition was 14.3% [at 11.4 µM].

**Q.** `CC1(O)CC(=O)N(c2ccccc2)O1` (stereo unspecified) was tested. Which “activity, negative = inhibition” value did it give?
**A.** The value was 0.119%.

**Q.** `O[C@H](C[C@@H]1CCCCN1)c1ccc2c(c1)oc1ccccc12` was tested. Which AC50 did it give?
**A.** The AC50 was 0.1 µM (active).

**Q.** How did the “activity, negative = inhibition” value turn out when `COC(=O)c1ccc(NC(=O)c2ccccc2)o1` was run?
**A.** Its value is 12.2%.

**Q.** How did the “activity, negative = inhibition” value turn out when `CC(=O)c1cc(C)ccc1OC(=O)CCN1C(=O)C2C3c4ccccc4C(c4ccccc43)C2C1=O` (stereo unspecified) was run?
**A.** The value was -6.66%.

**Q.** `N#CCCn1c(=O)c(-c2ccc(F)cc2)nc2cnc(N3CCOCC3)nc21` was tested. Which “activity, negative = inhibition” value did it give?
**A.** Its value is 3.46%.

**Q.** `COC(=O)[C@@H]1[C@@H]2C[C@H]3c4[nH]c5ccccc5c4CCN3C[C@@H]2CC[C@@H]1OS(=O)(=O)O` was tested. Which “activity, negative = inhibition” value did it give?
**A.** Its value is -18.5% [at 11.4 µM].

**Q.** For `Cn1c(=O)c2cc(S(=O)(=O)NCCC(=O)NCCc3ccc(Cl)cc3)ccc2n(C)c1=O`, which AC50 is on record?
**A.** Its AC50 is 15.8 µM (active).

**Q.** How did the “activity, negative = inhibition” value turn out when `O=C(O)C1C2CCC(C2)C1C(=O)NCc1ccco1` (stereo unspecified) was run?
**A.** Its value is -21%.

**Q.** How did the “activity, negative = inhibition” value turn out when `O=C1CC(N2CCOCC2)C(=O)N1c1cccc(Cl)c1` (stereo unspecified) was run?
**A.** Its value is -1.45%.

**Q.** How did the AC50 turn out when `Cc1ccccc1-c1nccc(NCc2cccnc2)n1` was run?
**A.** Its AC50 is 20 µM (active).

**Q.** With `Cn1cc(-c2nc3cnc(N4CCNCC4)nc3n(C3CC3)c2=O)c2ccccc21` as the molecule, how does the “activity, negative = inhibition” value read?
**A.** Its value is -14.8%.

**Q.** With `COc1cccc(-c2cncnc2NCCc2c[nH]c3ccc(OC)cc23)c1` as the molecule, how does the AC50 read?
**A.** The AC50 was 2.51 µM (active).

**Q.** For `O=C(O)/C(=C\c1ccccc1)Cc1ccccc1`, which activity, negative = inhibition is on record?
**A.** Its activity, negative = inhibition is -3.61% [at 11.4 µM].

**Q.** Which activity, negative = inhibition does the source give for `COc1ccc2c(c1)c(CC(=O)OCC(=O)O)c(C)n2C(=O)c1ccc(Cl)cc1` here?
**A.** The activity, negative = inhibition was 7.38% [at 25.6 µM].

**Q.** For `COc1ccc2[nH]cc(CCNc3ncncc3-c3cccc(NS(C)(=O)=O)c3)c2c1`, which AC50 is on record?
**A.** Its AC50 is 3.16 µM (active).

**Q.** With `CO[C@H]1COC(=O)[C@@H](Cc2ccccc2)NC(=O)[C@@H](C)COC(=O)C/C=C\[C@@H]1C` as the molecule, how does the activity, negative = inhibition read?
**A.** Its activity, negative = inhibition is 2.58% [at 11.4 µM].

**Q.** `COC(=O)[C@](C)(N)Cc1ccc(O)cc1` was tested. Which “activity, negative = inhibition” value did it give?
**A.** Its value is 4.18%.

**Q.** `O=C(CNC(=O)c1cccs1)NCC(=O)OCc1ccc(Cl)cc1` was tested. Which AC50 did it give?
**A.** Its AC50 is 15.8 µM (active).

**Q.** Which “activity, negative = inhibition” value does the source give for `COCCn1c(=O)c(-c2cccc(C#N)c2)nc2cnc(N3CCNCC3)nc21` here?
**A.** Its value is -6.32%.

**Q.** For `COCCn1c(=O)c(-c2cn(C)c3ccccc23)nc2cnc(Oc3ccc(OC)cc3)nc21`, which “activity, negative = inhibition” value is on record?
**A.** Its value is -4.68%.

**Q.** Which “activity, negative = inhibition” value does the source give for `NC(=O)C1(N2CCCCC2)CCN(C(=S)Nc2ccc(Cl)cc2)CC1` here?
**A.** Its value is 18.5%.

**Q.** With `COC(=O)[C@@H]1CC[C@H](C)[C@@H](c2ccc(C)cc2)N1C(=O)c1ccc(/C=N\O[C@@H]2O[C@H](COC(C)=O)[C@H](OC(C)=O)[C@H](OC(C)=O)[C@H]2OC(C)=O)cc1` as the molecule, how does the “activity, negative = inhibition” value read?
**A.** Its value is -6.2% [at 11.4 µM].

**Q.** For `CCOC(=O)C1(C(=O)O)NC(=O)CC1c1ccccc1` (stereo unspecified), which “activity, negative = inhibition” value is on record?
**A.** Its value is -5.68%.

**Q.** For `c1ccc(CNc2ccnc(-c3cccnc3)n2)cc1`, which AC50 is on record?
**A.** Its AC50 is 1.26 µM (active).

**Q.** `N#Cc1ccccc1NC(=O)Nc1cccs1` was tested. Which “activity, negative = inhibition” value did it give?
**A.** The value was -7.31%.

**Q.** How did the “activity, negative = inhibition” value turn out when `CC(C)c1nnc(NC(=O)c2sc3ccccc3c2Cl)s1` was run?
**A.** The value was -12%.

**Q.** Which “activity, negative = inhibition” value does the source give for `CC(=O)c1sc(N)c(C(=O)OC(C)C)c1C` here?
**A.** The value was -2.55%.

**Q.** How did the “activity, negative = inhibition” value turn out when `O=C(C1CCN(S(=O)(=O)c2cccc3nsnc23)CC1)N1CCN(c2ccccc2F)CC1` was run?
**A.** Its value is -19.3%.

**Q.** For `Clc1ccc(CSCCc2ccncc2)cc1Cl`, which AC50 is on record?
**A.** The AC50 was 0.316 µM (active).

**Q.** With `O=C(Nc1ccnc(-c2cccnc2)n1)c1cccc(Cl)c1Cl` as the molecule, how does the AC50 read?
**A.** Its AC50 is 2.24 µM (active).

**Q.** How did the “activity, negative = inhibition” value turn out when `COCC(=O)N1CCC2(CCCN(Cc3ccccc3)C2)CC1` was run?
**A.** Its value is -3.92%.

**Q.** Which AC50 does the source give for `c1ccc2c(CSCCc3ccncc3)cccc2c1` here?
**A.** The AC50 was 0.398 µM (active).

**Q.** For `COc1ccc2[nH]cc(CCNc3ncncc3-c3cccnc3)c2c1`, which AC50 is on record?
**A.** The AC50 was 12.6 µM (active).

**Q.** For `COCCn1c(=O)c(CCc2ccccc2)nc2cnc(Oc3cccc(Cl)c3)nc21`, which “activity, negative = inhibition” value is on record?
**A.** The value was -6.18%.

**Q.** `Cc1ccc(CONC(=O)/N=C/N(C)C)cc1` was tested. Which “activity, negative = inhibition” value did it give?
**A.** The value was -0.0637%.

**Q.** Which “activity, negative = inhibition” value does the source give for `Cc1occc1C(=O)NNC(=O)c1ccc(F)cc1` here?
**A.** The value was -29%.

**Q.** For `CC(O)(P(=O)(O)O)P(=O)(O)O`, which activity, negative = inhibition is on record?
**A.** Its activity, negative = inhibition is 7.89% [at 25.6 µM].

**Q.** `Cc1ccc(C(=O)NC2CCCCC2)cc1` was tested. Which “activity, negative = inhibition” value did it give?
**A.** The value was 9.04%.

**Q.** `CC1(C)CC(=O)C/C(=N/NC(=O)CCCOc2ccc(Cl)cc2Cl)C1` was tested. Which “activity, negative = inhibition” value did it give?
**A.** Its value is -22.8%.

**Q.** With `Cc1cccc(CNc2ccnc(-c3cccnc3)n2)c1` as the molecule, how does the AC50 read?
**A.** The AC50 was 0.631 µM (active).

**Q.** With `CC(=O)c1nnn(-c2nc(N)nc(N(c3ccccc3)c3ccccc3)n2)c1C` as the molecule, how does the “activity, negative = inhibition” value read?
**A.** Its value is -23%.

**Q.** `Cc1cccc(-c2nnc(SCc3ccccc3)o2)c1` was tested. Which “activity, negative = inhibition” value did it give?
**A.** The value was -20%.

**Q.** With `O=c1[nH]c2cc([N+](=O)[O-])c([N+](=O)[O-])cc2[nH]c1=O` as the molecule, how does the “activity, negative = inhibition” value read?
**A.** Its value is -3.93%.

**Q.** With `O=S(=O)(C[C@H](O)C(Cl)(Cl)Cl)NNc1ccccc1` as the molecule, how does the activity, negative = inhibition read?
**A.** Its activity, negative = inhibition is 17.4% [at 11.4 µM].

**Q.** Which “activity, negative = inhibition” value does the source give for `CC(C)(C)NC[C@@H](O)c1ccc(O)c(CO)n1` here?
**A.** The value was -1.17% [at 11.4 µM].

**Q.** With `C[C@@]12CCC(=O)C=C1CC[C@@H]1[C@@H]2[C@H](O)C[C@]2(C)[C@@H]1CC[C@]2(O)C(=O)CO` as the molecule, how does the “activity, negative = inhibition” value read?
**A.** The value was 2.89% [at 25.6 µM].

Source: PubChem BioAssay AID1851 (National Center for Advancing Translational Sciences (NCATS), 2009)
